Compound activity: PubChem, National Center for Advancing Translational Sciences (NCATS)
L3MBTL1 block: blocks human L3MBTL1; actives 0.66% (n = 230,000); AlphaScreen L3MBTL1–H3K9me1 peptide binding; Potency, µM (titrated, usually from 57.1 µM), inactives show top-dose activity, negative = inhibition, actives largely listed as inhibitors; Q9Y468; also: % is scaled to controls: 0 for no effect and ±100 for the full control effect; nearly all actives have a fitted effect of over 60% in size
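AlphaScreen proximity signal between nickel-chelate acceptor and streptavidin donor beads (final 10 ug/mL) reports binding of 50 nM L3MBTL1 to 75 nM biotin-H3 K9me1 peptide; complex incubated with compounds 30 min at room temperature; cefsulodin titration as control.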
HP1b chromo inh: HP1-beta chromodomain-methylated histone interaction inhibition. Potency, µM (series often up to 114 µM), for inactives: at the top dose activity change, negative = inhibition, most hits filed as inhibitors. P83916. actives 0.56% (n = 390,000). AID 540317. AlphaScreen HP1-beta / biotin-H3K9me3 peptide binding; also: nearly all actives have a fitted effect of over 70% in size
Target sequence (P83916 whole entry, looked up): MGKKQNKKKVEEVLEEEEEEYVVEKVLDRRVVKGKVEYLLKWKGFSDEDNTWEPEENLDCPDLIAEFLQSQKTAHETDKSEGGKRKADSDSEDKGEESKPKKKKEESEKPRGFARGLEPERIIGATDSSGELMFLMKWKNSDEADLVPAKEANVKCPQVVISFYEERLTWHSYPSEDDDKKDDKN
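AlphaScreen: HP1-beta (50 nM) preformed 30 min with biotin-H3(1-18)K9me3 peptide (50 nM) in PBS pH 7.4, 0.01% Tween-20. Compound added for 30 min at RT, then streptavidin donor/nickel chelate acceptor beads (10 ug/mL) for 30 min.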
G9a inh: G9a (human) methyltransferase inhibition. Q96KQ7. G9a H3K9 monomethylation, AlphaScreen, 2 h. Potency, µM (doses to about 102 µM), for the others: top-dose activity, negative = inhibition, actives largely listed as inhibitors. actives 8.8% (n = 350,000); also: % is scaled to controls: 0 for no effect and ±100 for the full control effect; nearly all actives have a fitted effect of over 75% in size
Target sequence (Q96KQ7 913-1193 limits assumed): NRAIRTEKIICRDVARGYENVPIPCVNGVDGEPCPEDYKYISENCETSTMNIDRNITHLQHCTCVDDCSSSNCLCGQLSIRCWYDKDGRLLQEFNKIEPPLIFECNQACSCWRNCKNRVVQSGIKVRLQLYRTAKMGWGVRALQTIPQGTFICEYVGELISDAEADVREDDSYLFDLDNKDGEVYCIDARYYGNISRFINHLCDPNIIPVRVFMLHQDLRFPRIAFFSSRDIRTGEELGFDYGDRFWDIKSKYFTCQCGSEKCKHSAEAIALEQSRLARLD
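Step 1: enzyme (final 20 nM) with compound, 15 min RT. Step 2: substrate peptide 500 nM and SAM 20 uM, 2 h RT. Step 3: anti-H3K9me1 antibody and AlphaScreen beads, 10 min, then plate read.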
Sfp inh: Sfp phosphopantetheinyl transferase inhibition; actives 3.5% (n = 310,000); Biochemical Sfp PPTase activity, qHTS; Q9F4F7; AID 1490; Potency, µM, without a hit: largest response in the series, negative = inhibition, usual class: inhibitors;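 also: the enzyme is Sfp with the accession as filed and its product quenches rhodamine fluorescence; 0% = enzyme reaction without inhibitor and -100% = no enzyme wells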
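Step 1, compound plus 15 nM Sfp-PPTase, 15 min, room temperature. Step 2, add rhodamine-CoA (5 uM) and BHQ-2-YbbR (12.5 uM). Step 3, read 525/598 nm fluorescence at 0 and 30 min.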
JMJD2A Tudor inh: JMJD2A Tudor domain (human) inhibition; O75164; AlphaScreen JMJD2A-Tudor / H3K4me3 peptide binding; Potency, µM (top dose mostly 114 µM), inactives show at the highest dose activity change, negative = inhibition, actives largely listed as inhibitors; actives 4.4% (n = 390,000); also: % is scaled to controls: 0 for no effect and ±100 for the full control effect; nearly all actives have a fitted effect of over 50% in size
BAZ2B inh: inhibitors of human BAZ2B bromodomain; Potency, µM (top dose mostly 114 µM), for the others: at the highest dose activity change, negative = inhibition, actives largely listed as inhibitors; AlphaScreen BAZ2B-H3K14Ac peptide displacement; actives 4.4% (n = 360,000); Q9UIF8; AID 504333; also: % is scaled to controls: 0 for no effect and ±100 for the full control effect; nearly all actives have a fitted effect of over 60% in size
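Inhibition is scored as reduced AlphaScreen emission. The BAZ2B/b-H3(5-23)K14Ac complex (50 nM each) in PBS pH 7.4, 0.01% Tween-20 meets compound (up to 110 uM) for 30 min at RT before bead addition.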
An asterisk follows results filed as active; ? = inconclusive; . = not tested or not shown; [ ] = dose if it differs, or a comment. Compounds with a hit are over-represented: about 12% of the library has one in this group of screens. Calls follow the shape of the dose curve; as a rule, active = well fitted curve in the direction sought with a large enough effect; inconclusive = small, poorly fitted or top-dose-only effect, or another doubt; inactive = no such curve, though single readings can be large; an effect the other way counts as inactive or inconclusive. Potency is read from the fitted curve at half-maximal effect.

SMILES	L3MBTL1 block	HP1b chromo inh	G9a inh	Sfp inh	JMJD2A Tudor inh	BAZ2B inh
CC(=NCc1ccncc1)C1=C(O)c2ccccc2C1=O	.	.	?	?	.	-29%
COc1cccc(-n2c(-c3ccccc3)c[nH]c2=S)c1	.	?	1.4µM*	45µM*	?	?
Brc1ccc(N=NNc2ccccc2)cc1	-17%	34%	.	-6%	-26%	40µM*
N/C(COc1ccc(C(=O)O)cc1)=N\O	-1%	46%	50µM*	1%	21%	?
O=C(COC(=O)c1ccc(NS(=O)(=O)c2cccs2)cc1)NCC1CCCO1 (centres undefined)	0%	32%	2%	0%	-10%	1%
CCc1ccc(C(=O)/C=C/c2ccc([N+](=O)[O-])o2)cc1	.	?	32µM*	-6%	?	?
O=C(Cc1ccccc1)NNC(=S)Nc1ccc(Cl)cc1	3%	7%	?	8%	-17%	6%
N#C/C(=C\C1=C(N2CCOCC2)C(=C/c2cccc([N+](=O)[O-])c2)/CC1)C(=O)Nc1ccccc1F	?	?	2.5µM*	?	-33%	1.3µM*
COc1ccc(CCN2C(=O)c3ccccc3NC2c2cc(Cl)c(O)c(OC)c2)cc1 (centres undefined)	.	-12%	71µM*	-13%	-23%	-15%
COC(=O)c1c(C)nc2ccccc2c1-c1ccccc1	.	41%	-1%[12.7 µM]	11%	4%	4%
COc1ccc(C2=Nn3c(nnc3-c3ccccc3O)SC2)c(OC)c1	.	.	.	6%	-29%	.
CCc1nc(NCc2cccnc2)c2oc3ccccc3c2n1	3%	23%	50µM*	-1%	-33%	-35%
O=S(=O)(c1cccs1)N1CCN(c2ccccc2)CC1	.	2%	12%	2%	-7%	0%
COc1cccc(-n2ccnc2SCC(=O)Nc2ccc(Cl)c(Cl)c2)c1	.	-3%[57 µM]	2%[59 µM]	.	-14%	?
O=C(Nc1ccc(F)cc1F)c1cc(CN2CCOCC2)on1	.	-4%	1%[59 µM]	.	-11%	-8%
CCN1CCN(C(c2ccc(SC)cc2)c2c(O)cc(C)n(Cc3ccco3)c2=O)CC1 (centres undefined)	.	-13%[57 µM]	?	.	79µM*	-13%
COc1cccc(CNC(=O)Cn2ncn3nc(-c4cccs4)cc3c2=O)c1OC	.	23%	?	.	-3%	-15%
O=C(Nc1nc2ccsc2c(=O)s1)c1ccco1	.	?	40µM*	?	35µM*	?
CCCC[C@@H]1C=C(C(=O)O)[C@H](c2ccc(C)cc2)N1S(=O)(=O)c1ccc(C)cc1	3%	16%	.	.	-12%	.
COc1ccc(NC(=O)/C=C/c2ccc(C)o2)cc1S(=O)(=O)N1CCOCC1	-5%	-4%	6.3µM*	50µM*	-17%	?
Cc1c(C(=O)NCCc2ccc(Cl)cc2)cccc1-n1cnc2cccnc21	.	50%	?	.	-7%	-1%
O=C(CC1NCCNC1=O)Nc1ccccc1F (centres undefined)	.	42%	43%[59 µM]	.	-4%	-19%
CCn1nc(C)c(/C=N/NC(=O)c2ccc3c(c2)c(C)c(C)n3Cc2ccccc2)c1C	.	-16%	?	-10%	35µM*	?
COc1ccc(-n2c(SCC(=O)N3CCN(c4ccccc4)CC3)nc3c(c2=O)SCC3)cc1	.	7%	45µM*	10%	-27%	-37%
CC1CCC(NC(=O)C2CCN(S(=O)(=O)c3ccc4nc5c(c(C(=O)O)c4c3)CC(C)CC5)CC2)CC1 (centres undefined)	.	17%	50µM*	15%	-6%	-16%
Cc1nnc(N2C(=O)c3cccc4c([N+](=O)[O-])ccc(c34)C2=O)s1	-2%	54%	50µM*	-19%	-5%	-21%
CCOC(=O)CSc1nnc(-c2ccco2)n1-c1ccccc1	-1%	28%	?	35µM*	-12%	-5%
CO[C@H]1C([C@@]2(C)O[C@@H]2CC=C(C)C)[C@]2(CC[C@H]1OC(=O)/C=C/C=C/C=C/C=C/C(=O)O)CO2 (some centres undefined)	.	.	22µM*	40µM*	.	.
